This passage reports z-score and composite z-score results from PubChem BioAssay.

The source made the active and inactive calls.

The nature of assay [1]: E. coli DRC41 culture turbidity changes, primary screen, E. coli filamentation inducer project, strain DRC41, OD650, 48 h (AID 1152).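 Note: E. coli MC1000 strain DRC41 lacking acrAB efflux pump and sulA.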 The settings on record: E. coli DRC41 (acrAB sulA), higher = more signal, called active from +8 up or from −8 down.
Assay [2] can be described thus: small-molecule binders of probe aLefty1, primary screen, biochemical, small-molecule microarray, 635/667 nm fluorescence (AID 1153).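 Note: score merges spot fluorescence with signal-to-noise ratio from the scanned slide images.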 The settings on record: higher = more signal.
Assay [3] is described as follows: PSAC antagonists in infected red cells, primary screen, cell-based, P. falciparum Indochina, OD700, 1 h (AID 1154). The settings on record: P. falciparum Indochina infected RBC osmotic lysis, higher = more signal, called active from +8 up or from −8 down.
A short description of assay [4]: PSAC antagonists in infected red cells, primary screen, cell-based, P. falciparum Indochina, OD700, 2 h (AID 1155).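 Note: lysis reports solute entry through the parasite surface anion channel PSAC; channel blockers reduce lysis of infected cells.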 The settings on record: P. falciparum Indochina infected erythrocytes, osmotic lysis OD700; higher = more signal, called active from +8 up or from −8 down.
Assay [5] is described as follows: osmotic lysis modulators in infected erythrocytes, primary screen, PSAC antagonist project, cell-based, P. falciparum Indochina, OD700, 3 h (AID 1156). The settings on record: higher = more signal, called active from +8 up or from −8 down.
Assay [6] in a line: PSAC antagonists in infected red cells, primary screen, cell-based, P. falciparum Indochina, OD700, 18 h (AID 1157). The settings on record: P. falciparum Indochina infected erythrocytes, osmotic lysis OD700, 18 h; higher = more signal, called active from +8 up or from −8 down.
Assay [7] can be described thus: modulators of S6 phosphorylation in cells, primary screen, cell-based, A549, cytoblot, luminescence, serum-stimulated (AID 1158).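 Note: serum-stimulated A549 lung adenocarcinoma cells; signal is phosphorylated S6 detected by cytoblot immunostaining with HRP secondary.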 The settings on record: A549 phospho-S6 cytoblot, 5 h, higher = more signal.
Assay [8] addresses NADPH oxidase 2 (Homo sapiens) (UniProt P04839). As to the kind of experiment: NOX2-dependent H2O2 signal modulators, primary screen, NOX inhibitor project, cell-based, HEK293-NOX2, PMA-stimulated, Amplex Red fluorescence (AID 1159). Note: test concentration not given here. The settings on record: 45 min, higher = more signal, called active from +8 up or from −8 down.
For assay [9], the target named is NADPH oxidase 4 (Homo sapiens) (UniProt Q9NPH5). As to the kind of experiment: NOX4-dependent H2O2 signal modulators, primary screen, NOX inhibitor project, cell-based, HEK293-NOX4, tetracycline-induced, Amplex Red fluorescence (AID 1160). The settings on record: 45 min, higher = more signal, called active from +8 up or from −8 down.
Chain of NADPH oxidase 4 (Homo sapiens) (Q9NPH5 whole entry, looked up): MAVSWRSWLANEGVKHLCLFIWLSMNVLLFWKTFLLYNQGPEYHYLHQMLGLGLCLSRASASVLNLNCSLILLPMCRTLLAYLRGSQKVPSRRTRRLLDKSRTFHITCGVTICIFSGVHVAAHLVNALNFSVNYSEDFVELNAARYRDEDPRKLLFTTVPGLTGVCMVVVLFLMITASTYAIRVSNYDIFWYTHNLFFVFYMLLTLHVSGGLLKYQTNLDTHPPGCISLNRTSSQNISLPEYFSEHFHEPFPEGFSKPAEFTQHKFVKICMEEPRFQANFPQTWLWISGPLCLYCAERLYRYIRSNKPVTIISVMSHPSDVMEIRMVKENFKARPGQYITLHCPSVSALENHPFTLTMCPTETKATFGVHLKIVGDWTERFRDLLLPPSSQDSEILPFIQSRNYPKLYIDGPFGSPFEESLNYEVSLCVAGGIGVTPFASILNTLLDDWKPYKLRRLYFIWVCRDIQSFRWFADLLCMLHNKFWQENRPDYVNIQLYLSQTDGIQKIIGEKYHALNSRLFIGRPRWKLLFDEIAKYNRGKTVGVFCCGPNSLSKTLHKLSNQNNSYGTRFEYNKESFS
The target of assay [10] is NADPH oxidase 5 (Homo sapiens) (UniProt Q96PH1). In words: NOX5-dependent H2O2 signal modulators, primary screen, NOX inhibitor project, cell-based, HEK293-NOX5, Amplex Red fluorescence (AID 1161). The settings on record: HEK293-NOX5, ionomycin, 45 min, higher = more signal.
Chain of NADPH oxidase 5 (Homo sapiens) (Q96PH1 whole entry, looked up): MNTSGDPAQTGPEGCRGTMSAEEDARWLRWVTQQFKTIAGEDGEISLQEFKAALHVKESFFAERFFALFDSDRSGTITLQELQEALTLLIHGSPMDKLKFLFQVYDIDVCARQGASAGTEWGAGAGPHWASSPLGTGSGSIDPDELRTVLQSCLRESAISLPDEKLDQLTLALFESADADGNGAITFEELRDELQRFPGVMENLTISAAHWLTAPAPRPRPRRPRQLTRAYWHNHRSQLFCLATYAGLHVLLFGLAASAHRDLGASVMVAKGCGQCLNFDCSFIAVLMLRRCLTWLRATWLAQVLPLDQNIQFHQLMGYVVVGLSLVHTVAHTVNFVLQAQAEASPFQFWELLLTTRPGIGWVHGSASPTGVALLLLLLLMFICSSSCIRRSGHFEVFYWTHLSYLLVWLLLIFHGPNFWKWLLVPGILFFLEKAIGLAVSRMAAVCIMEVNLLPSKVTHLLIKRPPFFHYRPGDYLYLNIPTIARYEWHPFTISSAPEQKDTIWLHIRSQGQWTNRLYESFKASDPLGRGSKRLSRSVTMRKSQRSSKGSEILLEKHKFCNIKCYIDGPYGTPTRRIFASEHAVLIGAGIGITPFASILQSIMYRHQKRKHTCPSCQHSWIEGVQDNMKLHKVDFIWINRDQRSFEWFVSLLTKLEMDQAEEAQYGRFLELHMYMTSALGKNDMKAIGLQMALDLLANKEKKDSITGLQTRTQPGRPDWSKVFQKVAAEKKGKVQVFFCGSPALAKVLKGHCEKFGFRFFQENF
A short description of assay [11]: A549 cell viability effects, profiling panel, calcein-AM fluorescence, 48 h, basal (AID 1162). Note: test concentration not given here. The settings on record: higher = more signal.
Assay [12] in a line: adipocyte viability effects, profiling panel, cell-based, 3T3-L1 adipocytes, calcein-AM fluorescence, 48 h, basal (AID 1163). Note: test concentration not given here. The settings on record: 3T3-L1 adipocytes viability, higher = more signal.
Assay [13] can be described thus: HepG2 cell viability effects, profiling panel, calcein-AM fluorescence, 48 h, basal (AID 1164). Note: test concentration not given here. The settings on record: higher = more signal.
Assay [14] in a line: MM1S cell viability effects, profiling panel, calcein-AM fluorescence, 48 h, basal (AID 1165).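 Note: viability of MM1S multiple myeloma cells under basal unstimulated conditions; test concentration not given here.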 The settings on record: higher = more signal.
Assay [15] is described as follows: basal RPMI8226 viability, no added stimulus, profiling panel, cell-based, calcein-AM fluorescence, 48 h, PK04 Diversity Set (AID 1166).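 Note: cells grown under basal conditions without added stimulus; test concentration not given here.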 The settings on record: RPMI8226 myeloma viability, higher = more signal.
Assay [16] is described as follows: basal HepG2 mitochondrial membrane potential changes, profiling panel, cell-based, JC-1 fluorescence, 24 h, 100 nL compound (AID 1167). Note: test concentration not given here. The settings on record: higher = more signal.
Assay [17] in a line: basal 3T3-L1 adipocyte mitochondrial potential changes, profiling panel, cell-based, JC-1 fluorescence, 3T3-L1 adipocytes, 24 h, 100 nL compound (AID 1168). Note: test concentration not given here. The settings on record: JC-1 mitochondrial fluorescence, higher = more signal, called active from +8 up or from −8 down.
Assay [18] is described as follows: basal RPMI8226 mitochondrial membrane potential changes, profiling panel, cell-based, JC-1 fluorescence, 24 h, 100 nL compound (AID 1169). Note: test concentration not given here. The settings on record: RPMI8226 myeloma, JC-1 mitochondrial potential fluorescence, higher = more signal.
A short description of assay [19]: basal MM1S mitochondrial membrane potential changes, profiling panel, cell-based, JC-1 fluorescence, 24 h, 100 nL compound (AID 1170). Note: test concentration not given here. The settings on record: higher = more signal.
Assay [20] can be described thus: A549 lung cancer cell viability effects, profiling panel, resazurin fluorescence, 24 h, PK04 Diversity Set (AID 1171). Note: test concentration not given here. The settings on record: higher = more signal, called active from +8 up or from −8 down. Background: Alamar Blue is a resazurin reagent that responds to reducing activity.

Chain of NADPH oxidase 2 (Homo sapiens) (P04839 whole entry, looked up): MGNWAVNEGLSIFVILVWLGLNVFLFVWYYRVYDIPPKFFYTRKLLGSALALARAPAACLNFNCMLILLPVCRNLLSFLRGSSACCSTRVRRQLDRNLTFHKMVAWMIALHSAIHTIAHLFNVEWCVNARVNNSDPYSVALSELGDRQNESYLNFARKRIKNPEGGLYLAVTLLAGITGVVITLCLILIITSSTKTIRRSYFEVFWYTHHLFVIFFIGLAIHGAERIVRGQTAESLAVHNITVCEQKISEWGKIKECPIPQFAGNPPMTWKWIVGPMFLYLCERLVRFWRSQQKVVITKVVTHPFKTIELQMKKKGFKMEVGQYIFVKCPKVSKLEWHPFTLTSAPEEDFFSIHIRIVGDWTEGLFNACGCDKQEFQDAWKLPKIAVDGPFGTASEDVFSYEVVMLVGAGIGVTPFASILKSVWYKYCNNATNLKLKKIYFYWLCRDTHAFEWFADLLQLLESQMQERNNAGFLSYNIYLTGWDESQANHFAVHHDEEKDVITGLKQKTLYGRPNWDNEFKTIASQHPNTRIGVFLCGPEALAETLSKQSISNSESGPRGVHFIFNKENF

For the molecule `COC(=O)C1(CC(C)C)C=C2C(=C(C(C)C)C(=O)C2C)CN1` (stereo not given), the z-score in assay [1] was -1.85 (inactive); in [3], 1.06 (inactive); in assay [4], -0.385 (inactive); in [5], 1.07 (inactive); in [6] it was 0.274 (inactive); in [7] it was -0.38. For the same molecule, the z-score is 0.377 (inactive) in assay [8]; -1.05 (inactive) in assay [9]; -2.44 in assay [10]; -1.49 in assay [11]; -0.404 in [12]; -1.43 in assay [13]. Moreover, the z-score in assay [14] was 0.0112; in assay [15], -1.31; in assay [16], -1.31; in assay [17], -1.46 (inactive); in [18], 0.105; in assay [19], -0.919. The z-score in assay [20] was -0.697 (inactive). This molecule registered a composite z-score in [2] of 0.302.
As to `CCOC(=O)C[C@H]1[C@H](OC(=O)Cc2ccc3c(c2)OCO3)[C@@H](NC(=O)c2ccccc2)c2cc(OCCCO)ccc2N1C(=O)Cc1ccc(OC)cc1`, the z-score in [1] is 1.57 (inactive); in assay [3] it was 9.58 (active); in assay [4], 0.828 (inactive); in assay [5], -0.288 (inactive); in assay [6] it was -0.129 (inactive); in assay [7], 2.91. Besides, the z-score in assay [8] is -0.986 (inactive); in assay [9] it was 0.205 (inactive); in assay [10], -1.1; in assay [11] it was 3.09; in assay [12], 1.19; in assay [13], 1.01. The z-score in [14] was 0.856; in assay [15], 0.434; in assay [16] it was 1.53; in assay [17] it was -0.947 (inactive); in assay [18] it was 0.133; in assay [19], -0.851. For the same molecule, the z-score in [20] was 0.0119 (inactive). In addition, in assay [2], the composite z-score is -0.31.
For `CN(C)C(=O)[C@@]1(CCS(=O)(=O)c2ccccc2)N=C(c2ccc(OCCCO)cc2)O[C@H]1c1ccccc1N=[N+]=[N-]`, the z-score in [1] is 0.395 (inactive); in [3], 28.1 (active); in [4] it was 27.4 (active); in assay [5] it was 1.78 (inactive); in [6], 2.09 (inactive); in assay [7] it was -0.76. The z-score in assay [8] was -2.01 (inactive); in assay [9], -0.478 (inactive); in assay [10], -0.984; in assay [11], 0.137; in assay [12], -0.471; in assay [13], 1.27. For the same molecule, the z-score is -1.68 in [14]; -0.941 in assay [15]; 0.121 in assay [16]; -0.477 (inactive) in assay [17]; -1.32 in assay [18]; -0.591 in [19]. Further, the z-score in [20] is -0.217 (inactive). Also, the composite z-score in assay [2] is -0.148.
With `C=CC[C@@]1(C(=O)O)N=C(c2ccc(OCCCO)cc2)O[C@@H]1c1ccccc1CN=[N+]=[N-]`, the z-score in [1] was 0.578 (inactive); in assay [3] it was 25.8 (active); in [4], 16.5 (active); in [5] it was 1.15 (inactive); in [6], 1.71 (inactive); in assay [7], 0.842. Also, the z-score is -0.235 (inactive) in assay [8]; 1.24 (inactive) in assay [9]; 0.186 in assay [10]; -0.473 in [11]; 0.891 in assay [12]; 0.545 in assay [13]. Besides, the z-score in [14] was 0.15; in assay [15], 0.0466; in assay [16], 0.171; in assay [17], -0.164 (inactive); in assay [18] it was -0.973; in [19] it was -1.54. The z-score in assay [20] is 0.611 (inactive). Also, the composite z-score in assay [2] is -0.335.
For the molecule `CCOC(=O)C1=CCC(c2cc3ccccc3[nH]2)N(S(=O)(=O)c2ccccc2[N+](=O)[O-])C1` (stereo not given), the z-score is -0.485 (inactive) in assay [1]; 4.73 (inactive) in [3]; 0.822 (inactive) in [4]; -0.217 (inactive) in assay [5]; 0.631 (inactive) in assay [6]; -0.146 in assay [7]. The z-score in assay [8] is 0.269 (inactive); in assay [9], -0.546 (inactive); in assay [10], 0.731; in [11], 0.0857; in [12] it was -0.913; in [13], 0.527. Also, the z-score is 0.277 in [14]; -0.467 in assay [15]; 1.17 in [16]; -0.433 (inactive) in assay [17]; -0.366 in assay [18]; -1.61 in assay [19]. For the same molecule, the z-score in [20] was -0.869 (inactive). Besides, the composite z-score in assay [2] is -0.391.
As to `N[C@@H](Cc1ccccc1)Cn1cc(C2(O)CCCCC2)nn1`, the z-score was -1.05 (inactive) in assay [1]; 0.225 (inactive) in assay [3]; -0.304 (inactive) in assay [4]; 0.005 (inactive) in [5]; 0.137 (inactive) in [6]; -0.225 in assay [7]. The z-score in assay [8] is 0.0811 (inactive); in assay [9] it was 1.51 (inactive); in assay [10], 1.19; in assay [11], -0.359; in assay [12] it was -0.169; in assay [13], 0.0224. Also, the z-score in [14] is -0.991; in assay [15], -0.775; in assay [16], -0.739; in assay [17] it was -0.375 (inactive); in assay [18], -0.622; in assay [19], -0.313. Further, in assay [20], the z-score was -0.279 (inactive). In [2], this molecule registered a composite z-score of 0.099.
Turning to `CN1C(=O)[C@]2(CCS(=O)(=O)c3ccccc3)N=C(c3ccc(OCCCO)cc3)O[C@@H]2c2ccccc21`, the z-score in assay [1] was -1.06 (inactive); in [3], 29.6 (active); in assay [4] it was 27.2 (active); in [5] it was 2.49 (inactive); in assay [6], 1.87 (inactive); in assay [7] it was -0.0831. Further, the z-score in assay [8] is 0.276 (inactive); in [9] it was -0.0954 (inactive); in assay [10], -1.12; in assay [11] it was -0.189; in assay [12], -1.15; in [13] it was 0.881. Further, the z-score in [14] is -2.04; in [15] it was -1.77; in assay [16], -0.447; in [17], -0.466 (inactive); in [18], -0.852; in assay [19], 0.48. Further, the z-score in [20] was -0.015 (inactive). In assay [2], this molecule displayed a composite z-score of 0.18.
On to `CCCC[C@@H]1C[C@H]1[C@@H](NC(=O)Cc1ccccc1)c1ccc(Cl)cc1`, for which the z-score in [1] is -1.71 (inactive); in assay [3], 1.15 (inactive); in [4] it was 1.03 (inactive); in [5], 2.18 (inactive); in [6], 1.53 (inactive); in assay [7], -1.06. Further, the z-score is -0.795 (inactive) in [8]; -0.195 (inactive) in assay [9]; 1.88 in assay [10]; -1.07 in assay [11]; -0.669 in assay [12]; -1.9 in assay [13]. Besides, the z-score in [14] is -3.46; in assay [15] it was -4.66; in assay [16], -4.92; in assay [17], -1.27 (inactive); in [18], -0.906; in assay [19], -2.89. Besides, the z-score in assay [20] is 3.48 (inactive). In assay [2], this molecule gave a composite z-score of 0.509.
